Experimental data: PubChem BioAssay
“And” between values parts separate entries of the source, which are not always exact repeats. Identical values can stand only once. Results filed as inconclusive are left out. The source made the active and inactive calls. Unless noted, the rule behind the calls is not given here.

Key:
[1] = tested on: Hepatitis C virus NS3 helicase; assay: blockers of NS3h binding to ssDNA – biochemical, fluorescence polarization, LOPAC1280 library, primary screen (AID 687035; in the data active = inhibition above about 37%); conditions: Purified HCV NS3 helicase, Cy5-dT15 ssDNA binding fluorescence polarization; stronger effect = higher value; concentration not given here
[2] = compounds altering Cy5-DNA-NS3h complex signal – biochemical, LOPAC1280, artefact control for HCV NS3 helicase inhibitor project (AID 687037); conditions: Cy5-DNA-NS3h complex fluorescence interference counterscreen
[3] = signal quenchers or enhancers, Cy5 substrate/SSB – biochemical, NIH Clinical Collection, E. coli SSB, artefact control for HCV NS3 helicase inhibitor project (AID 743268); conditions: Cy5-oligo bound E. coli SSB, fluorescence interference
[4] = tested on: Hepatitis C virus NS3 helicase; assay: blockers of NS3h binding to DNA – biochemical, fluorescence polarization, NIH Clinical Collection, primary screen (AID 743270); conditions: NS3 helicase binding to Cy5-dT15 DNA, stronger effect = higher value, concentration not given here
[5] = molecular target: Single-stranded DNA-binding protein (Escherichia coli (strain K12)) (UniProt P0AGE0); assay: SSB-ssDNA binding inhibitors – biochemical, fluorescence polarization, NIH Clinical Collection, counter-screen for HCV NS3 helicase inhibitor project (AID 743271; in the data active = inhibition above about 28%); conditions: E. coli SSB-DNA binding, stronger effect = higher value, concentration not given here
[6] = compounds distorting NS3 helicase fluorescence signal – biochemical, NIH Clinical Collection, artefact control for HCV NS3 helicase inhibitor project (AID 743272); conditions: fluorescence interference counterscreen, HCV NS3 helicase assay; stronger effect = lower value;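 note: HCV NS3 helicase with a Cy5 labelled single stranded DNA probe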
[7] = tested on: Neuropilin-2 / VEGF-C interaction (human); assay: small molecules blocking Neuropilin-2/VEGF-C interaction – biochemical, microplate binding format, z-score (AID 743281); conditions: microplate NRP2/VEGF-C binding assay; stronger effect = lower value
[8] = Wnt pathway potentiators raising nuclear beta-catenin – imaging, WNT3A-conditioned medium, mouse C2C12, NPC library, primary screen (AID 1117326; in the data active = nuclear beta-catenin stimulation mostly above about 4.2%, no sharp cut-off; inactive = mostly below about 10%); conditions: stronger effect = higher value
[9] = stimulators of insulin release from INS-1E, primary screen, cell-based, 5 mM glucose, NPC library (AID 1117329;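 active = compound raises insulin release from rat beta cells at 5 mM glucose, no numeric limit stated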); conditions: rat INS-1E insulin secretion, at 10 µM, stronger effect = higher value
[10] = growth inhibition of GSK3B-pretreated HCT116 cells – cell-based, CellTiter-Glo, 0.2 to 20 µM (AID 1117336;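 active = compounds lowering colon cancer cell viability after pretreatment blocking the GSK3B kinase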); conditions: HCT116 viability after GSK3B inhibitor, at 20 µM, stronger effect = higher value
[11] = inhibition of endothelial tube formation, primary screen, imaging, VEGF stimulated, CD31 staining, tube area, NPC library (AID 1117340;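 active = compound that reduces growth-factor-driven endothelial tube area in a mixed cell culture, no cutoff stated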); conditions: VEGF-stimulated ADSC/ECFC co-culture, at 10 µM, stronger effect = higher value
[12] = GLP1 release stimulators, primary, NCI-H716, NPC library (AID 1117341;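 active = compound raises GLP1 secretion from the human gut endocrine cells, with no numeric limit stated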); conditions: NCI-H716 cells, at 10 µM, stronger effect = higher value
[13] = HCT116 colon cancer cell growth inhibition, primary screen, CellTiter-Glo luminescence, NPC library (AID 1117342;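 active = compounds that lower survival of HCT116 colon cancer cells in the luminescence readout, no numeric limit stated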); conditions: at 20 µM (top of the series)
[14] = reduced SW480 viability measured with CellTiter-Glo, NPC library, primary (AID 1117343;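 active = compounds that lower viability of the colon cancer cells in the luminescence readout, with no numeric limit stated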); conditions: CellTiter-Glo luminescence; at 20 µM (top of the series)
[15] = NPC library primary testing for decreased DLD-1 cell viability via CellTiter-Glo (AID 1117346;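 active = compounds that lower survival of DLD-1 colon cancer cells in the luminescence readout, no cutoff given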); conditions: DLD-1 viability, CellTiter-Glo luminescence; at 20 µM (top of the series)
[16] = molecular target: 6-phosphogluconate dehydrogenase, decarboxylating (Homo sapiens) (UniProt P52209); assay: inhibition of human phosphogluconate dehydrogenase – biochemical, recombinant enzyme, NADPH absorbance, primary screen (AID 1159550;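 active = at least 20% inhibition of 6-phosphogluconate dehydrogenase activity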); conditions: recombinant 6PGD, NADPH absorbance 341 nm; at 10 µM; stronger effect = higher value
Chain of 6-phosphogluconate dehydrogenase, decarboxylating (Homo sapiens) (P52209 whole entry, looked up): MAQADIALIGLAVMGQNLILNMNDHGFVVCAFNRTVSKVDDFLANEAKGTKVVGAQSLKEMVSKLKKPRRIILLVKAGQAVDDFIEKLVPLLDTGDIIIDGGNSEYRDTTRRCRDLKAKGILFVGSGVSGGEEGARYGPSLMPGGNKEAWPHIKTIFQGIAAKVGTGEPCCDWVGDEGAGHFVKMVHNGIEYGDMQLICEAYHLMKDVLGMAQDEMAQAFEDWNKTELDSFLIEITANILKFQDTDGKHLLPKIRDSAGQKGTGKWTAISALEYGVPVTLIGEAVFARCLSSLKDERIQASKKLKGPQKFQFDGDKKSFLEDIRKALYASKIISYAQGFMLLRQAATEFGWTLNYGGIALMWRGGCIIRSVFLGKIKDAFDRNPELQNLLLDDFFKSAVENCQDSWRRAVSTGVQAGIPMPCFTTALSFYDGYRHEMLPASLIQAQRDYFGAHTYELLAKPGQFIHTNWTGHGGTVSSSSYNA

[17] = modulation of C. elegans fzo-1 (AID 1259413);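 note: fzo-1 mutant C. elegans worms in liquid wells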; conditions: C. elegans fzo-1 modulator screen, mean read-out; stronger effect = higher value
[18] = EMT-state selective cytotoxicity in co-culture – imaging, PC-3E GFP, TEM4-18 mCherry, primary screen (AID 1345086;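 active = compounds killing one labelled cell type while sparing the other, by normalised counts and ratio limits, not self-fluorescent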;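 note: cells exposed to compound for 72 h before imaging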;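 for red/green cell ratio (normalised): normalised mesenchymal count divided by normalised epithelial count so high means epithelial killing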); conditions: PC-3E GFP / TEM4-18 mCherry co-culture, imaging cell counts, at 1 µM
[19] = tested on: Aerobactin synthetase IucA (Klebsiella pneumoniae); assay: inhibition of K. pneumoniae IucA enzyme – biochemical, Tocris library, absorbance (AID 1345561); conditions: purified IucA enzyme assay, absorbance (OD) read-out; stronger effect = lower value;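 tested at 8 µM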;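 note: 100% = enzyme without compound and 0% = no enzyme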
[20] = growth inhibition of DIPG cells – cell-based, MIPE4.0 library, CellTiter-Glo luminescence, qHTS (AID 1347066; cut-off not given, nearly all actives have AC50 up to about 30 µM;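 note: cells exposed to compound for 48 hours before readout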); conditions: SU-DIPG-VI viability, CellTiter-Glo ATP luminescence
[21] = blockers of cellular phospholipid synthesis – cell-based, LOPAC library, screen 4, primary screen (AID 1347384); conditions: animal cells, phospholipid biosynthesis inhibition screen; at 10 µM
[22] = MELAS cybrid and Rieske KO viability enhancers – cell-based, MELAS cybrids, Rieske KO mouse fibroblasts, CellTiter-Glo, primary screen (AID 1508586;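 active = mean z-score across replicates of 1.96 or higher in either the MELAS or the Rieske mutant cell line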;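 note: z relative to plate mean and SD of compound and empty wells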); conditions: low glucose
[23] = molecular target: NAD(+) hydrolase SARM1 (Homo sapiens) (UniProt Q6SZW1); assay: blocking NAD cleavage by SARM1 SAM-TIR – cell lysate, NAD-Glo luminescence (AID 1508614;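 active = compound whose remaining NAD level is above about 45 nM, limit read from the data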;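 note: higher remaining NAD means stronger inhibition of SARM1 NADase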); conditions: SAM-TIR HEK293T lysate NADase, at 1 µM, stronger effect = higher value
Chain of NAD(+) hydrolase SARM1 (Homo sapiens) (Q6SZW1 whole entry, looked up, the tested form may be a part): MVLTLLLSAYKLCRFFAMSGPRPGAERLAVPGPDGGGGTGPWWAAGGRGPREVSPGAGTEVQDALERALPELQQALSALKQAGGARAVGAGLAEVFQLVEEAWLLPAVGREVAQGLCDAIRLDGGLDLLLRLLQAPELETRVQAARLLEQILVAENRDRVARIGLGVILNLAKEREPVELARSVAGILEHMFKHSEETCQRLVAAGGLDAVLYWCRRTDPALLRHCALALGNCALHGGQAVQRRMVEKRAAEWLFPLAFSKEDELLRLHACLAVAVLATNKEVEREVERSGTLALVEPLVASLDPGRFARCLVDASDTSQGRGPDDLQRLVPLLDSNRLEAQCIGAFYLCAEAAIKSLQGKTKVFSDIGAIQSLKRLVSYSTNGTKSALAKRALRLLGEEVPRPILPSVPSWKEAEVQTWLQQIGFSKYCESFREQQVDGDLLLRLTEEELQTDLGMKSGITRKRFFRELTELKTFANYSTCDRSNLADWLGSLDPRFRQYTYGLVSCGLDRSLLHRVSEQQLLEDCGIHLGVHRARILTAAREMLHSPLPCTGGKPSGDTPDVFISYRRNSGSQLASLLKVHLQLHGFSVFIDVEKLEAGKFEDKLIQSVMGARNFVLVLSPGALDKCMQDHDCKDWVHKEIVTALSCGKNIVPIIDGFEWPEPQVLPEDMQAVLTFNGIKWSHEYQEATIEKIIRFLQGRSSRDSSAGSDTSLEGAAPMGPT

[24] = molecular target: Mitogen-activated protein kinase 7 (Homo sapiens) (UniProt Q13164); assay: Gal4-ERK5 driven luciferase induction – cell-based, HTS, primary screen (AID 1508626;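 active = luciferase signal above three times the same-plate solvent-only control wells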;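 note: luciferase driven by Gal4-ERK5 fusion binding five Gal4 sites before minimal TATA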); conditions: HeLa Gal4-ERK5 transactivation, 18 h, at 5 µM, stronger effect = higher value
Chain of Mitogen-activated protein kinase 7 (Homo sapiens) (Q13164 whole entry, looked up, the tested form may be a part): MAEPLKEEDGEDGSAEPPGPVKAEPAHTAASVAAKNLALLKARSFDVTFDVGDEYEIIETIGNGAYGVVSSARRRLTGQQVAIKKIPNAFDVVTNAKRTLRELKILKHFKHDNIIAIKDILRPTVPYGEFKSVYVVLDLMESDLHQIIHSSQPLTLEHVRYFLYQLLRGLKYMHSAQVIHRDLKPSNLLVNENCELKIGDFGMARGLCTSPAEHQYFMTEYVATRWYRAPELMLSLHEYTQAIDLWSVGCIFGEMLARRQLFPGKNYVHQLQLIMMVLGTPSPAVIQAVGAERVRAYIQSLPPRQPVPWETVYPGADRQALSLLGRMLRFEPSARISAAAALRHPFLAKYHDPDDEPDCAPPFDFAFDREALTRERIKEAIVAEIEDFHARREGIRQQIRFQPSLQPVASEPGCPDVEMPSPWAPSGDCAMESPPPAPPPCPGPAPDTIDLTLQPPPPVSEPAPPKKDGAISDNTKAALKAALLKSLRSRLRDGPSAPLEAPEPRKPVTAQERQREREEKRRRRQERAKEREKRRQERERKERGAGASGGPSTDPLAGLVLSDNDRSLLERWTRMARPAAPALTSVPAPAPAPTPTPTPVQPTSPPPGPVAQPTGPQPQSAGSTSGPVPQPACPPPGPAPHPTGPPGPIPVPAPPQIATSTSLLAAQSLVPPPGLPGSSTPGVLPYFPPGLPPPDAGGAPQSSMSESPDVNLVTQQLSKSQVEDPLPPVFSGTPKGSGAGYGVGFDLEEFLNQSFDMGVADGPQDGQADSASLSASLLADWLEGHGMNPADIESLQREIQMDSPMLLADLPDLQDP

[25] = galactose survival enhancers in mitochondrial complex I cybrids – cell-based, galactose medium, ATP luminescence, primary screen (AID 1645843;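 active = z-score of at least 1.8 in each of two replicates, scored against plate mean and spread of sample wells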;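 note: positive z means more ATP and so rescue of galactose-driven cybrid death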); conditions: complex I mutant cybrid cells, 72 h, stronger effect = higher value

Fc1ccc([C@@H]2CCNC[C@H]2COc2ccc3c(c2)OCO3)cc1
inactive: inhibition [1] -1% | fluorescence ratio (interference) [2] 0.9 | fluorescence ratio [3] 1 | inhibition [4] -1.19% | inhibition [5] -1.64% | fluorescence ratio [6] 0.99 | z-score [7] 0.222 | nuclear beta-catenin stimulation ([8]; at 10 µM) 2.2% | insulin secretion stimulation [9] 11.8% | viability decrease [10] -148% | GLP1 secretion stimulation [12] 1.4% | inhibition of viability [13] 28.1% | viability decrease (inhibition) [14] 23% | viability decrease (inhibition) [15] 19.7% | inhibition [16] -2.44% | mean signal [17] 159 | red/green cell ratio (normalised) ([18]; actives lie on both sides, counts scaled to control wells, 1 = unselective) 0.99 | remaining activity [19] 109% | outcome [20] | outcome [21] | z-score ([22]; MELAS cybrid survival, CellTiter-Glo 48 h, stronger effect = higher value) -0.279 and -0.953 | remaining NAD [23] 10 nM | luciferase signal [24] 168 AU | z-score [25] -1.38 and -0.63 and -1.71
0.47: normalised cell number ([18]; measured here: mesenchymal TEM4-18 mCherry cell survival)
active: tube area decrease [11] 46.2%
-0.644 and -0.322: z-score ([22]; Rieske KO mouse fibroblast survival, CellTiter-Glo 72 h)
0.48: normalised cell number ([18]; measured here: epithelial PC-3E GFP cell survival)
2.8%: nuclear beta-catenin stimulation ([8]; stimulation, at 2 µM)
